A selection: hits, their analogues and other compounds. The true share with any hit is near 14%.
USP17 block – inhibitors of human USP17 deubiquitinase; Ubiquitin carboxyl-terminal hydrolase 17-like protein 5 (Homo sapiens), A8MUK1; purified USP17, Ub-rhodamine cleavage fluorescence, 3 h; inhibition, % at 50 µM; 47,000 tested, 6.5% active
USP28 block – inhibitors of human USP28 deubiquitinase. Ubiquitin carboxyl-terminal hydrolase 28 (Homo sapiens), Q96RU2. purified USP28, Ub-rhodamine cleavage fluorescence, 30 min. inhibition, % at 25 µM. 47,000 tested, 3% active. AID 1645857, 2021
USP10 block – inhibitors of human USP10 deubiquitinase; 47,000 tested, 1.1% active; inhibition, % at 20 µM; AID 1645856, 2021; purified USP10, Ub-rhodamine fluorescence, 60 min; Ubiquitin carboxyl-terminal hydrolase 10 (Homo sapiens), Q14694
USP30 inh – inhibitors of human USP30 deubiquitinase | 47,000 tested, 5.3% active | inhibition, % at 25 µM | AID 1645860, 2021 | purified USP30, Ub-rhodamine cleavage fluorescence
USP8 block – inhibitors of human USP8 deubiquitinase; purified USP8, Ub-rhodamine cleavage fluorescence, 30 min; inhibition, % at 20 µM; AID 1645853, 2021; 47,000 tested, 4.2% active; Ubiquitin carboxyl-terminal hydrolase 8 (Homo sapiens), P40818
Each line names hits and unclear results; the compound was inactive in the other large screens. Cut-off read from the data, not from the text of the source: active = inhibition above about 30%; inactive = the rest.

Cn1cc(C(=O)Nc2ccccc2Cl)c2[nH]c(=O)n(Cc3ccccc3)c(=O)c21	none
CCOC(=O)c1cc(NC(=O)COc2ccccc2)ccc1N1CCOCC1	none
O=S(=O)(Cc1ccc(Cl)cc1)c1ncn[nH]1	none
Cc1nc2ccc(C(=O)N3CCCC3c3nc(C)c4c(n3)N(CC(C)C)C(=O)C4)cc2s1 (configuration not stated)	USP17 block 42, USP8 block 89
COc1ccc(NC(=O)C2=Cc3ccccc3OC2)cc1	USP30 inh 34
CCCCn1c(=O)c(CCC(=O)OCC(=O)Nc2ccc(F)c(F)c2)nc2ccccc21	none
COc1ccc(S(=O)(=O)N(CC(=O)NCc2ccco2)c2ccc(C)cc2)cc1	USP8 block 30
Cc1ccc(S(=O)(=O)Nc2c(O)c3ccccc3oc2=O)cc1C	none
Cc1ccc(N(C)C(=O)CCS(=O)(=O)c2ccc3c(c2)SCC(=O)N3)cc1	none
N#Cc1ccc(C(=O)N2CCC(Nc3ncnc4c3CCC4)CC2)cc1	none (no result: USP17 block)
COc1ccc2c(c1)CC(C(=O)Nc1ccccc1OC)CO2 (configuration not stated)	none
CCn1cnc2cc(NC(=O)c3ccccc3F)ccc21	none
COC1=CC(=O)c2c(O)c(C)c(CC(C)=O)c(O)c2C1=O	USP17 block 63.9
COc1cccc(Cc2nc(-c3nnn(Cc4ccc(F)cc4)c3C)no2)c1	none
O=C(CCn1ccc(=O)[nH]c1=O)Nc1cccc(Br)c1	none
COC(=O)c1ccc(COC(=O)c2cc(C)nc3ccccc23)cc1	none
CCOc1ccccc1NC(=O)CCC(=O)Nc1ccc2nc(N3CCN(C)CC3)cc(C)c2c1	none
COc1ccc(CNC(=O)c2ccccc2C(=O)c2ccc3c(c2)NC(=O)CO3)cc1	none
O=C(NCc1ccc(F)cc1)c1cccc(COc2ccc3ccccc3c2)c1	none
COC(=O)C(CCCCN(O)C(=O)/C=C/c1ccccc1)NC(=O)CC(O)(CC(=O)NC(CCCCN(O)C(=O)/C=C/c1ccccc1)C(=O)OC)C(=O)O (configuration not stated)	none
Cc1nn(-c2ccc(Cl)cc2)c2[nH]c(=O)c(CNCc3ccc4c(c3)OCO4)cc12	USP8 block 81
COCCCN1CCS(=O)(=O)c2c(Cl)c(F)nc(Oc3ccccc3F)c21	USP17 block 87.9, USP8 block 95.4
COCCn1c(C)cc(C(=O)c2sc(-c3c(N)n(C)c(=O)n(C)c3=O)nc2-c2ccccc2)c1C	USP17 block 35
CCOc1ccc(NC(=O)CN2CCN(Cc3cccc(C)c3)S2(=O)=O)cc1	none
COc1ccc(CNC(=O)C2COc3ccc(OC)cc3C2)cc1 (configuration not stated)	USP17 block 34
Cc1cc(N(C)C)n2nc(CN3CCN(c4ccccc4)CC3)nc2n1	none
Cc1ccc2[nH]c3c(=O)n(Cc4ccc(N(C)C)cc4)cnc3c2c1	USP8 block 88
O=C(CC(c1cccc(F)c1)n1cccc1)NCc1ccc(Cl)cc1 (configuration not stated)	USP30 inh 37.8
CC(=O)Nc1ccc(C2=CSC3=NS(=O)(=O)CCN23)cc1	USP30 inh 32
Cc1ccc(Cn2ccc(NC(=O)c3cc(-c4ccco4)on3)n2)cc1	USP17 block 30
COc1ccccc1NS(=O)(=O)c1ccc(-c2c(C)noc2C)cc1	none
Cc1cccc(OCCCSc2nc3ccccc3[nH]2)c1	USP28 block 45
CC(=O)c1c(C)cc(O)cc1O	none
CC(C)CN1Cc2cccc(C(=O)N[C@@H](C)Cn3nnc4ccccc43)c2C1=O	none
COc1ccccc1-c1nnc(SCC(=O)c2ccc3c(c2)NC(=O)CO3)n1Cc1ccco1	USP17 block 37
O=C(Cn1cc(C(=O)C(F)(F)F)c2cc(Br)ccc21)N1CCc2ccccc21	USP17 block 40, USP10 block 36
Cc1cc2nc(C(C)NC(=O)c3cc(C4CC4)nn3C)cc(=O)n2[nH]1 (configuration not stated)	USP30 inh 36
O=C1Cc2ccccc2C(=O)N1c1ccc2c(c1)OCO2	USP17 block 66, USP28 block 36, USP8 block 82
COc1cccc(C(C(=O)Nc2ccc(F)cc2)N(C(=O)c2cnccn2)c2ccc3c(c2)CCC3)c1 (configuration not stated)	none (no result: USP17 block)
COc1ccc2nc(-c3ccc(NC(=O)c4cccc(OC)c4OC)cc3)cn2n1	USP17 block 81
Cn1nnc2c1CCN(C(=O)C1CCCC1)C2COCc1ccccc1 (configuration not stated)	none
Cc1nnc(NCc2cccnc2)c2c1nnn2Cc1ccc(F)cc1	USP28 block 34
COCc1cc(C)nc2sc(-c3ccccn3)c(N)c12	none
O=C1N[C@H]2CCCN(C(=O)c3ccon3)[C@H]2CCCCCOc2ccccc21	none
CCN1CCc2c(sc(NC(=O)CSc3ccc(Cl)cc3)c2C(N)=O)C1	USP17 block 34
Cc1ccc(Nc2nc(O)c(CC(=O)Nc3ccc(C)cc3C)s2)cc1	USP17 block 36.7, USP10 block 38.3, USP8 block 45.9
O=C(COc1ccccc1-c1nnc(-c2ccccc2)o1)NCCCN1CCOCC1	none
CC(C)C(=O)Nc1ccc(N2CCN(Cc3ccc(F)cc3)C2=O)nc1	USP17 block 62
Cn1c(=O)c2c(ncn2CC(=O)NC2CCCc3ccccc32)n(C)c1=O (configuration not stated)	USP28 block 82
COc1ccc2cc(C(C)C(=O)NCc3cccc(NS(N)(=O)=O)c3)ccc2c1 (configuration not stated)	USP30 inh 41.8, USP8 block 45.5
Cc1nc(-c2ncc(C)[nH]2)cc(C2CCN(C(=O)c3cccnc3)CC2)n1	none
COc1cccc(C(=O)Cn2c(=O)n(CCCC(=O)NCc3ccco3)c(=O)c3ccc(Cl)cc32)c1	none
CC(C)c1cc(N2CCCCC2)n2nc(-c3cccnc3)nc2n1	none (no result: USP28 block, USP30 inh)
Fc1ccc(NCc2nc3ccccc3n2Cc2ccccc2)cc1	USP28 block 33.4, USP30 inh 42.5
CC1CCN(S(=O)(=O)c2ccc3[nH]cc(C(=O)NCc4ccco4)c(=O)c3c2)CC1	USP17 block 55
Cc1cccc(C(=O)NC(Cc2ccccc2)c2nc3ccccc3[nH]2)c1 (configuration not stated)	none
O=C(CC1c2ncccc2C(=O)N1c1ccccc1)NCc1ccc(F)cc1 (configuration not stated)	none
CCc1nnc(C(=O)Nc2ccc(C(=O)NCc3ccc(OC(C)C)cc3)cc2)s1	USP10 block 38
O=C(COc1ccc(C(=O)c2ccccc2)cc1)Nc1ccc2c(c1)OCO2	none
O=C(Nc1ccc2c(c1)OCCO2)c1cnc(N2CCOCC2)nc1	USP28 block 42
CN(C)c1ccc(CN2CC[C@H](c3nnc(-c4cccnc4)o3)C2)cc1	none
COc1c(O)cc(CC(=O)O)c(C(C)=O)c1O	USP17 block 81, USP28 block 79, USP30 inh 34
COc1ccc(CCC(=O)Nc2cc(F)c3nc(N4CCOCC4)ccc3c2)cc1	USP8 block 47
O=C(Cn1c(=O)n(Cc2ccc3c(c2)OCO3)c(=O)c2ncccc21)c1ccc(Cl)cc1	USP30 inh 62, USP8 block 73

Screening results from PubChem.
